# Experimental data reported in the supplement of paper PMC6555819.
# What was measured:
# Test in all cases: PBM binding z-score (relative to random genomic background probes); higher = stronger binding; sequences stand for … in GC…GCGATTGACAGCGTAGAATGAAGG
# [1] = tested on: FXR:RXRa (NR concentration 270 nM, RXRa partner concentration 90 nM)
# Outline: (§1)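 Custom Agilent 4×180K protein-binding microarrays carried double-stranded probes, each with a 34-nt variable region. These regions held direct-repeat seeds, single-nucleotide variants, half-site ablations and random human genomic background sequences. Ligand-free nuclear receptor dimers were incubated on the arrays for 1 h, antibodies against each partner (one per run) detected binding, and scanned fluorescence was regression-normalized. Binding z-scores take the random background probes as reference.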
# [2] = tested on: LXRa:RXRa (NR concentration 270 nM, RXRa partner concentration 90 nM)
# Outline: as §1
# [3] = tested on: LXRa homodimer (NR concentration 270 nM)
# Outline: as §1
# [4] = tested on: LXRb:RXRa (NR concentration 270 nM, RXRa partner concentration 90 nM)
# Outline: as §1
# [5] = tested on: LXRb homodimer (NR concentration 270 nM)
# Outline: as §1
# [6] = tested on: PPARa:RXRa (NR concentration 270 nM, RXRa partner concentration 90 nM)
# Outline: as §1
# [7] = tested on: PPARg:RXRa (NR concentration 180 nM, RXRa partner concentration 90 nM)
# Outline: as §1
# [8] = tested on: PPARg:RXRa 270nM:90nM, anti-RXR (NR concentration 270 nM, RXRa partner concentration 90 nM)
# Outline: as §1
# [9] = tested on: PPARg:RXRa 30nM:10nM, anti-RXR (NR concentration 30 nM, RXRa partner concentration 10 nM)
# Outline: as §1
# [10] = tested on: PPARg:RXRa 90nM:30nM, anti-RXR (NR concentration 90 nM, RXRa partner concentration 30 nM)
# Outline: as §1
# [11] = tested on: PPARg:RXRa DBDmut IVT, anti-RXR (DBD mutation: RXRa K156A/R161A, NR concentration 270 nM, RXRa partner concentration 90 nM)
# Outline: as §1
# [12] = tested on: PPARg:RXRa IVT, anti-PPARg (NR concentration 270 nM, RXRa partner concentration 90 nM)
# Outline: as §1
# [13] = tested on: PPARg DBDmut:RXRa IVT, anti-PPARg (DBD mutation: PPARg1 K132A/R137A, NR concentration 270 nM, RXRa partner concentration 90 nM)
# Outline: as §1
# [14] = tested on: PPARg DBDmut IVT, anti-PPARg (DBD mutation: PPARg1 K132A/R137A, NR concentration 270 nM)
# Outline: as §1
# [15] = tested on: PPARg homodimer (NR concentration 180 nM)
# Outline: as §1
# [16] = tested on: PXR:RXRa (NR concentration 270 nM, RXRa partner concentration 90 nM)
# Outline: as §1
# [17] = tested on: PXR homodimer (NR concentration 270 nM)
# Outline: as §1
# [18] = tested on: RARa:RXR (NR concentration 270 nM, RXRa partner concentration 90 nM)
# Outline: as §1
# [19] = tested on: RARa homodimer (NR concentration 270 nM)
# Outline: as §1
# [20] = tested on: RARb:RXRa (NR concentration 270 nM, RXRa partner concentration 90 nM)
# Outline: as §1
Sequence,PBM binding z-score [1],PBM binding z-score [2],PBM binding z-score [3],PBM binding z-score [4],PBM binding z-score [5],PBM binding z-score [6],PBM binding z-score [7],PBM binding z-score [8],PBM binding z-score [9],PBM binding z-score [10],PBM binding z-score [11],PBM binding z-score [12],PBM binding z-score [13],PBM binding z-score [14],PBM binding z-score [15],PBM binding z-score [16],PBM binding z-score [17],PBM binding z-score [18],PBM binding z-score [19],PBM binding z-score [20]
TCTATTAGTTGATTACGGCAACCGAAACAGCGGA,0.899,0.638,0.651,0.546,0.998,0.921,0.134,1.95,3.63,3.1,2.26,0.246,1.27,1.25,1.11,0.471,0.751,0.595,1.59,0.331
AGAACGAGGGCACGCTGAGTTGATAGCAGAGTAG,0.783,0.47,-0.551,0.0516,-0.876,2.36,2.01,1.79,0.0193,0.94,4.13,3.81,0.29,-0.41,0.297,1.28,-0.0574,0.83,0.0569,2.52
AGAACGAGGGCACGCTGATTTGATAGCAGAGTAG,0.707,0.541,-0.464,0.172,-0.795,2.31,2.24,1.79,0.45,1.1,4.06,4.09,0.567,-0.124,0.292,0.514,-0.166,1,-0.142,2.67
TAGCCTAGGTCATGCGGGCAAGTATAGTGTCGGC,4.44,3.3,0.517,1.94,-0.137,3.73,2.32,2.59,0.322,1.54,1.66,3.02,0.235,-0.248,1.39,1.45,-0.333,2.21,0.228,3.83
ACTCGGAGGACAAGGGTCAGAGCTACGCCAGTGA,2,1.9,-0.11,1.6,-0.535,3.37,4.49,4.83,2.75,4.25,0.222,1.88,-0.0175,0.0941,1.36,1.93,-0.342,2.63,0.214,3.29
ACACGGAGGACAAAGGTCAGAGCTACGCCAGTGA,4.18,4.33,1.74,3.36,0.366,5.18,7.55,7.26,5.39,7.07,0.363,3.8,0.472,-0.253,3.82,3.92,0.625,4.81,1.1,4.58
GTAACAAGGTGAATAGGTCGTTGATGAGTAGGCG,1.22,1.04,0.00254,0.69,-0.186,2.9,2.64,2.88,1.27,2.48,3.26,3.65,0.827,0.585,1.61,1.02,0.451,2.04,0.797,2.06
CTACTAAGGTGAACAAGGTCGTTGATTACTATTC,1.84,1.76,0.193,2.02,-0.227,3.07,1.47,1.99,0.156,1.06,3.87,3.07,0.656,0.383,1.12,3.22,2.35,3.18,0.606,2.4
CCTCGGAGGACAACAGGTGGTCAGAGCTGCCAGA,-0.329,-0.519,-0.443,-0.782,-1.09,-0.623,-0.311,-0.79,-1.45,-1.37,-0.455,-0.616,-2.74,-2.26,-0.317,-0.667,-0.589,-0.583,-0.066,1.04
TGAATGAGGTTAAAGAGCAGGGAACGTGGCGTCG,2.98,2.56,-0.586,1.45,0.129,4.23,4.98,6.01,4.52,5.96,2.26,3.24,-0.099,-0.275,0.719,1.53,-0.274,2.52,0.12,1.94
GCTAGTTGGTCAGTAAAAGGACACACACCGGTCG,-0.0634,-0.0918,0.213,-0.44,-0.0401,-0.104,0.654,0.282,-0.0614,-0.0124,0.16,0.5,0.0692,-0.305,0.811,-0.134,0.246,0.153,0.849,1.61
ATCGAAAGGTCGACGAGGTGAGTACACACCGTTT,4.47,3.65,0.0409,2.84,0.25,4.44,2.84,3.38,1.11,2.41,0.467,2.23,0.931,1.06,1.57,3.19,0.753,3.6,0.262,3.82
GAAACGAGGGCAAGTTGATAGCAGAGTTTGATGG,1.07,0.537,-0.42,0.157,-0.895,2.38,1.76,1.76,0.251,1.2,5.01,4.04,0.483,0.387,0.633,0.91,1.01,0.741,-0.324,2.48
CAGCCTAGGTCAGGGCCCGTATAGGAGGAACGTT,1.56,0.731,-0.61,0.395,-1.32,1.72,0.643,0.734,-0.158,0.0498,1.27,1.55,-1.13,-1.09,0.811,-0.134,-0.829,0.752,-0.25,3.23
CCTACTGGGCCACGAAAGGTCATTCATTCAGTGA,3.89,5.43,6.05,4.47,0.659,4.73,4.8,5.02,1.88,4.42,5.95,5.87,1.4,0.0477,3.21,5.7,2.12,5.5,1.45,4.15
ATATGTAGGTTAGCTGTGGTCATTCAGACTAGGC,0.89,1.93,0.212,0.643,0.0822,2.29,3.3,2.79,0.838,1.89,6.97,6.07,2.72,2.03,1.37,1.3,0.0563,1.3,0.467,1.2
TCGAGTAGGTTAGTTGGGGCATTCAGCCAACATA,0.131,-0.106,-0.363,0.412,-0.31,0.49,-0.334,0.635,0.877,0.623,2.05,1.73,-0.651,-0.228,0.105,-0.283,-0.15,0.117,-0.0281,0.529
TAGCCTTGGTCATGCGGGCCAGTATAGTGTCGGC,-0.908,-1.14,-0.986,-1.09,-0.961,-0.707,-0.423,-0.768,-0.886,-0.995,-0.432,0.0959,-0.481,-0.0984,-1.18,-0.758,-1.18,-0.757,-1.23,0.534
AGAATGAGGTTATTAAGATCAGGTAATTGCGGTC,1.7,1.73,0.77,1.33,0.187,2.49,1.38,1.96,0.716,1.09,3.34,2.83,0.665,0.745,1.17,1.48,0.904,1.51,0.41,1.37
CTCGAATGGTCGGTTGAGGTGAGTATACGGATAA,0.27,-0.395,-0.272,-0.377,-0.349,-0.259,-0.0607,-0.192,-0.213,-0.0856,-0.784,0.126,0.733,0.405,-0.164,-0.105,-0.022,0.211,-0.0787,0.283
ACAGACAGGTGATGTAGGTAACTCAGGCTATCAT,-0.0766,-0.183,-0.0278,-0.28,-0.53,0.633,0.673,-0.0404,-0.31,-0.171,1.26,2.15,0.582,0.742,-0.119,-0.31,0.148,-0.0493,0.492,0.149
TCATAAAGGTAAACAGGTGAAAGTCCGTAAGTTA,1.21,1.53,0.0462,1.44,-0.2,2.83,2.29,3.47,4.28,3.89,3.73,2.72,0.109,0.863,1.24,1.22,0.86,1.89,1.6,1.65
ATATGTAGGTTAAGGATCATTCAGGTTGGTTCGC,0.726,1.25,0.404,1.18,0.352,4.46,8.08,7.41,6.08,8.34,7.22,7.16,3.09,2.12,1.49,1.19,0.266,1.13,1.1,1.2
CGTCAAAGCTCAAGGTAACGTAACAGAAAGCAGC,-0.214,-0.485,-0.372,-0.335,-0.863,-0.0672,0.521,-0.193,0.0179,0.133,0.0198,-0.221,-1.47,-0.249,-0.421,-0.257,-0.303,0.0827,-0.0827,-0.0501
CGAACTAGGTCAGAACAGGAGAGTGAAGGATGAT,0.927,0.589,-0.174,0.371,-0.252,3.11,5.25,4.6,1.34,3.7,7.25,7.15,1.13,1.4,0.511,0.126,-0.235,0.576,0.206,2.94
ACTGGCAGGCCAAGTTTGGGTCACTCAAACAAAG,0.314,0.00721,-0.384,0.727,-0.59,1.36,-0.374,-0.085,-0.662,-0.496,-0.444,0.61,-1.01,-1.29,0.0864,0.677,-0.347,1.4,-0.396,1.74
ATCGAAAGGTCGAGGAGAGTATAGAGAAAGGGAA,4.17,3.26,0.202,2.47,0.669,4.24,2.57,2.92,1.38,2.09,0.194,1.22,1.53,0.209,1.53,2.33,0.36,2.76,0.436,3.9
ACTATTTGTTGAGACGAGGGCAACCGATAGGTTG,0.374,0.535,0.28,0.453,0.762,0.255,0.623,0.216,0.23,0.0132,0.443,0.881,1.52,1.09,0.629,0.581,0.979,0.391,0.779,1.07
CGAACTAGGTTAAGGACAGTGAATCTCCGCACGC,0.447,0.377,-0.213,-0.172,-0.661,2.14,2.85,2.74,0.975,2.08,6.49,5.67,0.439,1.14,1.07,-0.145,0.015,0.949,-0.21,1.47
